BoNT F protease: inhibitors of Botulinum neurotoxin F light chain protease | Multiplex microsphere protease cleavage assay, flow cytometry | inhibition, % at 10 µM | 360,000 compounds, 0.22% hits | AID 588497; in the data active = inhibition above about 35%, passing the limit was not always enough; inconclusive = no clear call, values can overlap the other calls; note: plate controls were buffer without enzyme for full effect and enzyme alone for no effect
MazF activator: increases E. coli MazEF RNase cleavage of RNA; activation, % at 20 µM; AID 504720; FAM/BHQ RNA-DNA oligo cleavage fluorescence, 5 h; P0AE70; 350,000 compounds, 0.32% hits; in the data active = activation above about 50%
Target sequence (P0AE70 whole entry, looked up): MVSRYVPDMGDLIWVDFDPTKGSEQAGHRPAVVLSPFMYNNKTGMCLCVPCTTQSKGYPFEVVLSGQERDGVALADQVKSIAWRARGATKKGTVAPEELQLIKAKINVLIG
Anthrax LF prot: anthrax lethal factor protease inhibition; P15917; multiplex microsphere protease cleavage assay, LF; inhibition, % at 10 µM; 360,000 compounds, 0.12% hits; note: plate controls were buffer without enzyme for full effect and enzyme alone for no effect
Autofluor counter: flagged as autofluorescent in microsphere protease counterscreen | compound autofluorescence counterscreen, microsphere flow cytometry; active compounds read high | fluorescence intensity (no concentration beside the values) | 360,000 compounds, 3.1% hits | AID 624483; in the data active = fluorescence intensity above about 16000; inconclusive = no clear call, values can overlap the other calls
PriA SSB inh: blocks PriA binding to SSB C-terminal tail | AlphaScreen SSBct-PriA binding, biotinylated peptide | inhibition, % at 33 µM | 430,000 compounds, 0.6% hits | AID 1272365; in the data active = inhibition mostly above about 37%, no sharp cut-off; inactive = mostly below about 20%;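 note: plate controls were negative control peptide for no effect and reference peptide for full effect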
BoNT A protease: blocks Botulinum neurotoxin A light chain protease. 360,000 compounds, 0.17% hits. AID 588499. multiplex microsphere protease substrate cleavage, flow cytometry. inhibition, % at 10 µM; note: plate controls were buffer without enzyme for full effect and enzyme alone for no effect
An asterisk follows results filed as active; i = inactive; ? = inconclusive; / = not tested or not shown. Sampled rows, rich in hits. Any-hit rate of the full collection: about 3.3%. Cut-off read from the data, not from the text of the source, unless noted: active = inhibition above about 30%; inconclusive = no clear call, values can overlap the other calls; inactive = below that.

SMILES	BoNT F protease	MazF activator	Anthrax LF prot	Autofluor counter	PriA SSB inh	BoNT A protease
CC(Oc1ccccc1)C(=O)NCCS(=O)(=O)N1CCc2ccccc2C1 (configuration not stated)	/	/	/	/	-3.0	/
Cc1cc(C)cc(NC(=O)C2CCCN2C(=O)Oc2ccccc2)c1 (configuration not stated)	-6.2	-17.6	-1.6	5855	-0.2	-0.2
Cc1cc(OC2CN(S(=O)(=O)/C=C/c3ccccc3)C2)cc(=O)o1	/	/	/	/	3.0	/
CC(C)N1C(=O)CCC1C(=O)NCCc1ccccc1 (configuration not stated)	0.1	6.1	0.6	23958*	-20.8	-0.7
C=CCN(c1ccccc1)S(=O)(=O)c1cccc(C(=O)Nc2ccc(N3CCOCC3)cc2)c1	-7.2	3.8	3.7	5164	42.6*	0.8
COCCn1c(=S)[nH]c2cc(OC)c(OC)cc2c1=O	2.3	0.0	-1.2	5073	-9.7	0.0
Cc1ccc2c(c1)N(Cc1ccccn1)C(=O)C(C)O2 (configuration not stated)	-4.6	4.4	-1.5	24586*	-0.7	-3.7
O=C(NCc1cccnc1)c1noc2c1CCCCC2	1.0	0.4	-0.5	10589	3.7	1.1
COc1ccccc1Nc1nc(N)nc(CN2CCN(c3ccccc3)CC2)n1	1.3	-2.0	-0.3	21394*	18.6	2.0
COc1ccc(C(=O)Oc2c(CN3CCOCC3)cc(Cl)c3cccnc23)cc1	-8.5	-2.8	0.0	3186	-9.0	-1.2
C=CCn1c(Cc2cccs2)nnc1SCC(=O)Nc1ccc(OC)cc1	0.3	4.7	-2.1	16196*	-13.6	0.3
O=C(CCc1ccccc1Br)N1CCC(S(=O)(=O)c2ccccc2)CC1	/	/	/	/	-9.0	/
Cc1ccc(NC(=O)COc2cccc(OCCC(C)C)c2)cc1	/	/	/	/	-39.0	/
COc1ccccc1OCC(=O)NCC1CCCCC1	-3.2	4.6	2.2	23960*	-6.5	-1.9
O=C(Nc1ccc2c(c1)N(C(=O)C1CC1)CC2)c1ccc(OC(F)(F)F)cc1	/	/	/	/	-2.0	/
O=C(NCCCn1ccnc1)Nc1cccc(Cl)c1	6.2	4.9	-9.8	9077	74.2*	0.0
Cc1ccc(-n2ncc3c(N4CCC(C(N)=O)CC4)ncnc32)c(C)c1	0.2	-7.7	2.0	23419*	-5.4	0.3
COc1ccc(OC)c(CC(=O)O)c1	-4.1	4.7	-1.1	23906*	-24.0	?
O=[N+]([O-])c1ccc(NN=Cc2ccc(O)cc2)nc1	-8.4	6.5	-8.4	3057	-3.7	-0.2
CC(C)(C)c1ccc2c(c1)N(Cc1nc(-c3ccc(Cl)c(F)c3)no1)C(=O)CO2	/	/	/	/	-2.0	/
O=C(CSc1nnc(-c2cccs2)n1Cc1ccccc1)NCc1ccc2c(c1)OCO2	2.4	3.5	-1.9	2936	-10.6	-0.8
COc1cc(CNCCc2c[nH]c3ccccc23)ccc1OCc1ccc(F)cc1	-6.2	16.9	-7.1	2582	39.7*	0.2
O=C(Nc1ccc2c(c1)OCCO2)c1cc(-c2ccccc2)nc2ccccc12	-14.6	2.5	-4.8	24974*	13.7	?
CS(=O)(=O)N1CCN(C(=O)c2ccccc2F)CC1	21.4	5.6	7.0	4014	1.9	0.9
COc1ccc(S(=O)(=O)CCCC(=O)Nc2nnc(-c3ccc(Br)s3)o2)cc1	/	/	/	/	8.0	/
SMILES	BoNT F protease	MazF activator	Anthrax LF prot	Autofluor counter	PriA SSB inh	BoNT A protease
CCCC12CN3CC(CCC)(CN(C1)C3c1ccccn1)C2=O (configuration not stated)	9.1	-4.4	-3.4	9364	58.0*	1.0
Fc1ccc(Br)cc1C1C=C(c2ccc(Br)cc2)Nc2ncnn21 (configuration not stated)	-6.8	2.3	-1.0	22136*	-4.2	-5.2
Cc1ccc(Cn2nnc3c(=O)[nH]c(C4CCN(C(=O)c5cccs5)CC4)nc32)cc1	-3.2	-0.3	-0.3	23099*	-5.6	-1.1
CC(=O)Nc1ccc(S(=O)(=O)NC2(C(F)(F)F)NC(=O)N(c3ccc(C)cc3)C2=O)cc1 (configuration not stated)	-4.2	1.2	-1.9	4616	-10.5	0.6
COC(=O)C1CC(OC)CN1S(=O)(=O)c1cc(F)ccc1OC (configuration not stated)	/	/	/	/	13.0	/
Cc1cc(C)cc(NC(=O)Cn2nc(-c3ccc(F)cc3)c3sc(N4CCOCC4)nc3c2=O)c1	/	/	/	/	-13.0	/
Cc1cc(C(=O)Nc2cccc(C(=O)O)c2)c(C)o1	2.7	5.2	0.3	22853*	-13.1	?
COC(=O)c1ccc(COc2cccc(OC)c2)o1	-2.6	7.5	-8.8	22471*	-13.5	1.3
Cc1cc(Nc2ccccc2)nc(Nc2ccc(NS(=O)(=O)c3cc(C(C)C)ccc3C)cc2)n1	/	/	/	/	-23.0	/
O=C(O)CSC1CC(=O)N(c2ccc(Br)cc2)C1=O (configuration not stated)	14.1	-36.7	10.7	3148	2.3	-1.0
Cc1cc(C)n(CC(=O)NCc2ccc3c(c2)OCO3)c(=O)c1-c1nc(-c2ccc(Cl)cc2)no1	/	/	/	/	-4.0	/
CC(=O)c1cccc(NC(=O)c2cc(C(C)C)on2)c1	-2.7	5.8	-6.1	5513	-4.8	-0.3
CCCC(=O)Nc1ccc(Oc2ccc(NC(=O)CCC)cc2)cc1	-1.5	-0.7	-0.1	19816*	1.1	?
CN1CCCc2cc(CCNC(=O)NCc3ccccc3)ccc21	/	/	/	/	29.0	/
O=[N+]([O-])c1ccccc1S(=O)(=O)Oc1c(Br)cc(Br)c2cccnc12	/	/	/	/	19.0	/
O=C(CN1CSCC1=O)Nc1nc(-c2ccccn2)cs1	/	/	/	/	56.5	/
Cc1ccc2[nH]cc(C(=O)CN3CCN(C)CC3)c2c1	-2.5	3.4	-1.5	23399*	-11.1	?
CO[C@@H](CNC(=O)c1ccccc1Cl)c1ccc(C)s1	/	/	/	/	-18.0	/
CCN(CC)c1ccc(Nc2nc(Cl)ncc2Br)cc1	-1.4	3.3	25.6	3629	41.4*	-0.1
CCn1nccc1C(=O)Nc1ccc(N=Nc2ccccc2)cc1	/	/	/	/	46.0*	/
c1ccc(CSc2nnc(-c3ccco3)o2)nc1	/	/	/	/	0.0	/
O=c1[nH]c(N/N=C/c2ccc(O)cc2)nc2ccccc12	-2.4	51.0*	1.4	2526	/	0.0
CCn1nccc1C(=O)N(CCN1CCOCC1)c1nc2c(Cl)cccc2s1	/	/	/	/	5.0	/
COc1ccc([C@H](CNC(=O)C(=O)Nc2ccc(C)c(Cl)c2)N2CCOCC2)cc1	/	/	/	/	-8.0	/
CN(C)c1ccc(NC(=O)CSc2nnc(-c3cccs3)n2Cc2ccco2)cc1	-4.4	-2.8	-7.2	22600*	47.7	?
O=C(CN1CCCc2ccccc21)N/N=C\C=C/c1ccccc1	/	/	/	/	39.0*	/
CCOC(=O)c1cnc(-n2nc(C)cc2C)nc1NC1CCCC1	?	4.1	19.4	3914	2.4	0.6
COC(=O)c1ccc(NC(=O)c2sc3nc(-c4ccccc4)cn3c2C)cc1	-0.7	17.8	-1.6	21396*	-10.3	-1.4
